Most compounds without a hit are left out; they make up all but 21% or so of the library.
DT40 TDP1 CPT = qHTS for Inhibitors of human tyrosyl-DNA phosphodiesterase 1 (TDP1): qHTS in cells in presence of CPT. chicken DT40 Tdp1-/-;hTDP1 cells + 20 nM CPT, ATP luminescence, 48 h. Potency, µM (series often up to 46.2 µM), for inactives: at the top dose activity change, negative = growth inhibition, actives largely listed as inhibitors. actives 12% (n = 420,000). AID 686979, 2013; further: potency means the concentration at half of the fitted maximal effect; nearly all actives have a fitted effect of over 55% in size
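Chicken DT40 Tdp1-/- cells stably complemented with human TDP1 were seeded at 400 cells/well in medium containing 20 nM camptothecin, exposed to pin-transferred compounds, and grown at 37 °C for at least 48 hr. Viability was read as ATP luminescence.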
RORg inh = qHTS for inhibitors of ROR gamma transcriptional activity; actives 5.4% (n = 310,000); Nuclear receptor ROR-gamma (Mus musculus), P51450; Drosophila S2 Gal4-RORgamma UAS-luciferase reporter, 20 h; Potency, µM (series often up to 53.6 µM), inactives show at the highest dose activity change, negative = inhibition, most hits filed as inhibitors; further: potency means the concentration at half of the fitted maximal effect; nearly all actives have a fitted effect of over 60% in size
Target sequence (P51450 whole entry, looked up, the tested form may be a part): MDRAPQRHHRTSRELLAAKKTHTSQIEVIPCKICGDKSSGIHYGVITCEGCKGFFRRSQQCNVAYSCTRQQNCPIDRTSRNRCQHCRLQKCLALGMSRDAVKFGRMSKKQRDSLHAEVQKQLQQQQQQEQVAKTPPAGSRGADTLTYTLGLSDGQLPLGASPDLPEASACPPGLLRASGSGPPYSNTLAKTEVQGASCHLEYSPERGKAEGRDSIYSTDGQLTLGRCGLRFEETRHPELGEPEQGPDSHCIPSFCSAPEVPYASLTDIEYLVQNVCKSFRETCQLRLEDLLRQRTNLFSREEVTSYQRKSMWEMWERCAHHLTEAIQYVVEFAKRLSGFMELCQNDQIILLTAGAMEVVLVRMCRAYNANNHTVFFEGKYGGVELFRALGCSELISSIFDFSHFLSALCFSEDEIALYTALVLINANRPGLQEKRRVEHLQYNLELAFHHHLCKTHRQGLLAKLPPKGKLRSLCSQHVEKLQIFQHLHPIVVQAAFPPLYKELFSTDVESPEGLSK
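Luciferase reporter read in Schneider cells carrying Gal4-RORγ (mouse) and UAS-Photinus luciferase; cells given compound 1 h before 700 uM copper sulfate induction, then incubated 20 h at ambient temperature.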
ELG1 DNA repair = qHTS screen for small molecules that inhibit ELG1-dependent DNA repair in human embryonic kidney (HEK293T) cells expressing luciferase-tagged ELG1; HEK293T ELG1-luciferase reporter, luminescence, 16 h; DNA damage induced by 5-fluorouridine; Potency, µM (doses to about 46.1 µM), for the others: top-dose activity change, negative = inhibition, actives largely listed as inhibitors; actives 2.3% (n = 330,000); AID 504467, 2011; further: potency means the concentration at half of the fitted maximal effect; nearly all actives have a fitted effect of over 55% in size
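HEK293T cells expressing luciferase-tagged ELG1 (2,000/well) received 5-Fluorouridine plus compound or DMSO for 16 hr at 37 °C. Luciferase was read by ONE-Glo luminescence after 30 min at room temperature.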
TDP1 cell noCPT = qHTS for Inhibitors of human tyrosyl-DNA phosphodiesterase 1 (TDP1): qHTS in cells in absence of CPT. DT40 Tdp1-/- hTDP1 cells, no CPT, ATP luminescence, 48 h. Potency, µM (doses to about 46.2 µM), for the others: at the highest dose activity change, negative = growth inhibition, actives largely listed as inhibitors. actives 15% (n = 420,000). AID 686978, 2013; further: potency means the concentration at half of the fitted maximal effect; nearly all actives have a fitted effect of over 55% in size
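Growth kinetics read by CellTiter-Glo luminescence after ≥48 hr at 37 °C. Cells: DT40 Tdp1-/- stably carrying human TDP1, 400 per well, compound exposure in the absence of CPT (DMSO vehicle).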
VP16 counter = VP16 counterscreen qHTS for inhibitors of ROR gamma transcriptional activity; Drosophila S2 Gal4-VP16 UAS-luciferase, luminescence, 20 h; Potency, µM (titrated, usually from 53.6 µM), for the others: top-dose activity, negative = inhibition, usual class: inhibitors; actives 3.5% (n = 310,000);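 further: Gal4-VP16 expression switched on by copper sulfate through the metallothionein promoter; potency means the concentration at half of the fitted maximal effect; nearly all actives have a fitted effect of over 50% in size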
IL-1B inflam inh = qHTS for Inhibitors of Inflammasome Signaling: IL-1-beta AlphaLISA Primary Screen; THP-1 LPS/ATP IL-1B secretion, AlphaLISA, 16 h; hits give low values; activity change, % at 57.5 µM; actives 4.7% (n = 360,000); AID 743279, 2014; in the data active means activity change below about -50%; inconclusive means mostly about -30% to -49%
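THP-1 cells pretreated 1 hr with compounds (up to 57.5 uM final), then stimulated with LPS (250 ng/mL final) plus ATP (1.25 mM final); secreted IL-1B measured by AlphaLISA after 16 hr, decreased signal indicating inhibition.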
* hit, by the source's call; i = inactive; ? = inconclusive; / = no result shown; [ ] = remark or other dose. Unless noted, the call rests on the fitted dose curve; in most records, active means well fitted curve in the direction sought with a large enough effect; inconclusive means small, poorly fitted or top-dose-only effect, or another doubt; inactive means no such curve, though single readings can be large; an effect the other way counts as inactive or inconclusive. On the % scale 0 is the no-effect control and ±100 the full control effect.

SMILES | DT40 TDP1 CPT | RORg inh | ELG1 DNA repair | TDP1 cell noCPT | VP16 counter | IL-1B inflam inh
CCCCCCCN1C2=NCCN2c2ccccc21 | 12µM* | ? | ? | 18µM* | -5% | -55*
COc1ccc(-c2nc3cc(C)c(Br)c(C)n3c2CC(C)(C)C)cc1OC | -12% | / | / | -26% | / | -22
COc1cc(CNC(=O)c2cc(-c3cc(Cl)ccc3OC)n[nH]2)cc(OC)c1 | ? | / | / | ? | / | -9
CC(C)S(=O)(=O)N1CCN(c2ccnc3cc(Cl)ccc23)CC1 | ? | 2% | -7% | ? | 1% | /
CC12CN(S(=O)(=O)c3ccccc3)CC(C)(CN(S(=O)(=O)c3ccccc3)C1)C2 | 2.3µM* | -33% | 14% | ? | ? | -2
O=C(NCC1(c2ccccc2)CCCC1)c1ccc(Br)cc1 | ? | 11% | -8% | ? | -2% | -2
CCn1c(O)c(N=NC(=O)C(O)c2ccccc2)c2ccccc21 (stereo not drawn) | 23µM* | -23% | 12% | 21µM* | -11% | -22
O=[N+]([O-])c1ccc(NC(=S)N2CCN(S(=O)(=O)c3ccccc3)CC2)cc1 | ? | -19% | 5% | -29% | -5% | i
CS(=O)(=O)Cc1ccc(C(=O)NC2CCSc3ccccc32)cc1 (stereo not drawn) | 5% | 33% | -6% | 2% | -9% | 0
Cc1ccc(C2=NC(=O)/C(=C/c3cc(O)c(O)c(Br)c3)S2)cc1 | 18µM* | -28% | -12% | 16µM* | -2% | 33
COc1ccc(C2/C=C\CN(C(=O)C3CCCCC3)CC(=O)N2Cc2ccc(F)cc2)cc1 (stereo not drawn) | ? | 23% | 17% | ? | -2% | -13
N#Cc1cccc(NC(=O)N2CC3(CCN(C(=O)c4cccc(F)c4)CC3)C2)c1 | -7% | -15% | / | -28% | 10% | /
CCC(CO)n1c(=S)[nH]c2cc(OC)c(OC)cc2c1=O (stereo not drawn) | 12% | 11µM* | 2% | 8% | ? | 14
O=C(c1ccccc1)N1CCCCC1 | -5% | / | / | 1% | / | 16
C[C@@H]1CCC(=O)N(C[C@@H](C)CSc2ccc(Br)cc2)CC1 | ? | / | -1% | 18µM* | / | -19
CCCCNc1c(CC(C)C)nc2nc(C)cc(C)n12 | 16µM* | / | / | 23µM* | / | 14
FC(F)(F)c1ccccc1Cc1c(C2CCCCC2)nc2ccc(Cl)cn12 | ? | / | / | ? | / | -21
C[C@H](NC(=O)COc1ccc(Cl)cc1)C(=O)N1CCC2(CC1)NCCc1[nH]cnc12 | 0% | -13% | 0% | 0% | -1% | -13
CCN(CC)c1ccc2cc(-c3nnc(-c4ccncc4)o3)c(=O)oc2c1 | 12µM* | 7% | ? | 21µM* | -2% | 9
Cc1ccc(Cn2c(/C=C/c3ccco3)nc3ccccc32)cc1 | ? | 11µM* | ? | 15µM* | ? | -105*
CCOC(=O)C1CCCN(S(=O)(=O)c2ccc3c(c2)CC(C)N3C(=O)C2CC2)C1 (stereo not drawn) | 18µM* | 16% | -7% | -19% | -19% | -13
CC(C)(C)c1ccc(OCCn2cc(C(=O)c3ccco3)c3ccccc32)cc1 | ? | / | / | 23µM* | / | /
COCCNC(=O)C1(C)CCCN(C(=O)c2ccc(F)cc2Cl)C1 (stereo not drawn) | 7% | / | / | -4% | / | 11
COc1ccc(NC(=S)Nc2ccc3nsnc3c2)cc1 | 6.5µM* | 10µM* | -17% | 18µM* | 5.6µM* | -4
Cc1ccc(Cl)cc1N1CCN(C(=O)c2sc3nc4n(c(=O)c3c2C)CCC4)CC1 | 15µM* | / | / | 15µM* | / | /
SMILES | DT40 TDP1 CPT | RORg inh | ELG1 DNA repair | TDP1 cell noCPT | VP16 counter | IL-1B inflam inh
CCCCCC(=O)N1C[C@H](O)[C@@H](n2cc(-c3ccc(F)cc3)nn2)C[C@@H]1c1ccccc1 | -3% | / | / | ? | / | -5
c1ccc2[nH]c(NCCCc3cnc[nH]3)nc2c1 | / | -16% | / | / | -13% | /
Cc1nn(Cc2ccccc2)c(C)c1C(=O)OCC(=O)c1cc(C)n(CC(F)(F)F)c1C | 26µM* | 31% | ? | 26µM* | -7% | 0
Cc1nc2nc(C)c(CCC(=O)N3CCN(c4ccccn4)CC3)c(C)n2n1 | 0% | 18% | 0% | -20% | -3% | -5
CC1=C(C(=O)OC2CCCC2)C(c2coc3ccccc3c2=O)C2=C(CC(C)(C)CC2=O)N1 (stereo not drawn) | 16µM* | 7% | ? | ? | -15% | -11
Cc1ccc(S(=O)(=O)n2c(C)nc3ccccc32)cc1 | -6% | 11%[1.91 µM] | -1% | -4% | -13% | 5
Cc1ccc(OCCC(=O)OCC(=O)NC(=O)NC2CCCC2)cc1 | ? | / | 7% | ? | / | -10
Nc1ccn(C2OC(CO)C(O)C2F)c(=O)n1 (stereo not drawn) | 1.3µM* | / | / | 2.1µM* | / | 13
COc1ccccc1C(=O)N1CCCC1(C#N)c1ccccc1 (stereo not drawn) | -1% | -8% | -13% | -10% | 6% | 12
Cc1cccc(NC(=O)CSc2nnc3scc(-c4ccccc4)n23)c1 | ? | / | / | 21µM* | / | /
Nc1nc(N)c2cc(Sc3ccc(Cl)cc3)ccc2n1 | 3.7µM* | / | / | 1µM* | / | ?
CCc1ccc(CN2CCc3nc(N4CCN(c5ccccc5F)CC4)ncc3C2)cc1 | ? | / | / | 18µM* | / | /
O=C(N/N=C1\CCc2ccccc21)c1ccccc1O | -24% | ? | ? | 23µM* | ? | i
COc1cccc([C@@H]2Oc3ccc(OC)cc3C[C@H]2OC(=O)NS(=O)(=O)c2ccc(C)cc2)c1 | / | ? | / | / | 3% | /
COc1ccc2c(c1)c1c(c(=O)n(Cc3ccccc3)c(=O)n1CC(=O)Nc1ccccc1OC)n2C | 5% | / | / | -2% | / | /
O=C(/C=C/c1cccc2ccccc12)c1ccncc1 | 21µM* | -88% | 26% | 15µM* | 8.9µM* | -82*
CCCCC/C=C/C1=CC(=O)C[C@H](c2ccc(OC)cc2)C1 | -22% | / | 18% | -20% | / | -10
CC1(C)Cc2cccc(OC(=O)NC3CCCCC3)c2O1 | ? | / | / | ? | / | -5
